Experimental data taken from PubChem BioAssay (EPA / NIEHS).
Some structures have more than one record in an assay (separate samples or runs), and their calls can disagree. Active and inactive are the calls of the source. How the source made its calls: active means hit-call score of the fitted dose curve at least 0.9, where 1 is the maximum; inactive means score below 0.9.

Assays:
[1] = ATG_GLI_CIS: Attagene CIS-FACTORIAL HepG2 Assay for human Zinc Finger Protein GLI1 (AID 2282945); conditions: HepG2, Attagene cis-factorial reporter mRNA, GLI element; actives raise or lower the signal
Method in brief: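 HepG2 cells transiently transfected with cis-promoter multiplexed reporter units report endogenous transcription factor activity. After 24 h chemical exposure, reporter mRNA was quantified by RT-PCR, 6-FAM labelling, HpaI digestion and capillary electrophoresis, with bidirectional fitting against DMSO.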

[2] = target: Bile acid receptor (Homo sapiens) (UniProt Q96RI1); assay: ATG_IR1_CIS: Attagene CIS-FACTORIAL HepG2 Assay for human Nuclear Receptor Subfamily 1 Group H Member 4 (NR1H4), IR1 submotif (AID 2282946); conditions: IR1 reporter transcription, actives raise or lower the signal
Method in brief: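 Transient MRTU transfection, HepG2; 24 h dosing; RNA → RT-PCR → 6-FAM primer extension → HpaI digest → capillary electrophoresis fluorescence. Gain/loss of signal fitted relative to DMSO.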

[3] = ATG_GRE_CIS: Attagene CIS-FACTORIAL HepG2 Assay for human Glucocorticoid Response Elements (GRE) (AID 2282947); conditions: HepG2 GRE cis-reporter, Attagene multiplex mRNA; actives raise or lower the signal
Method in brief: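 Following 24 h chemical exposure of transiently transfected HepG2 cells, total RNA was reverse-transcribed and reporter cDNA amplified, fluorescently labelled and sized by capillary electrophoresis. Signal gain or loss was fitted relative to DMSO vehicle.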

[4] = ATG_ISRE_CIS: Attagene CIS-FACTORIAL HepG2 Assay for human Interferon Regulatory Factor 1 (IRF1) binding to an Interferon-Stimulated Response Element (ISRE) (AID 2282948); conditions: HepG2 ISRE cis-reporter (Attagene), mRNA transcription readout; actives raise or lower the signal
Method in brief: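 Cell-based cis-reporter assay; HepG2; 24 h exposure; reporter mRNA by RT-PCR plus capillary electrophoresis fluorescence; activity in either direction scored relative to DMSO.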

[5] = ATG_M_32_CIS: Attagene CIS-FACTORIAL HepG2 Assay for M32 Transcription Factor (Internal Marker) (AID 2282949); conditions: HepG2 Attagene cis-factorial M32 reporter, mRNA; actives raise or lower the signal;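 further: background control marker of the multiplexed CIS panel rather than a real target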
Method in brief: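 Fluorescent capillary electrophoresis peaks of HpaI-digested, FAM-labelled RT-PCR reporter products give the signal. Source: transiently transfected human liver HepG2 cells, 24 h after chemical dosing; bidirectional fitting against DMSO.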

[6] = ATG_M_06_CIS: Attagene CIS-FACTORIAL HepG2 Assay for M06 Transcription Factor (Internal Marker) (AID 2282950); conditions: HepG2 Attagene CIS-FACTORIAL M06 internal marker reporter; actives raise or lower the signal
Method in brief: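 Steps: transfect HepG2 with multiplexed cis-element reporter constructs; dose chemical 24 h; extract RNA with DNase treatment; reverse-transcribe, PCR-amplify, 6-FAM label, HpaI digest; separate fragments by capillary electrophoresis. Activity fitted both directions versus DMSO.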

[7] = target: Hypoxia-inducible factor 1-alpha (Homo sapiens) (UniProt Q16665); assay: ATG_HIF1a_CIS: Attagene CIS-FACTORIAL HepG2 Assay for human Hypoxia Inducible Factor 1 (HIF1A) (AID 2282951); conditions: HepG2 Attagene cis-factorial HIF1a reporter transcription; actives raise or lower the signal
Method in brief: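 HepG2, transient cis-reporter library, 24 h dosing. RNA → RT (oligo dT) → PCR → 6-FAM primer extension → HpaI → CE. Bidirectional curve fit vs DMSO.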

[8] = target: Hepatocyte nuclear factor 6 (Homo sapiens) (UniProt Q9UBC0); assay: ATG_HNF6_CIS: Attagene CIS-FACTORIAL HepG2 Assay for human Hepatocyte Nuclear Factor 6 (HNF6) (AID 2282952); conditions: HepG2 Attagene cis-factorial HNF6 reporter transcription; actives raise or lower the signal
Method in brief: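 Cells are HepG2 carrying transiently transfected cis-promoter reporter units. Treatment lasts 24 h, after which reporter transcripts are reverse-transcribed, amplified, FAM-labelled and sized by capillary electrophoresis. DMSO serves as baseline.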

[9] = target: Heat shock factor protein 1 (Homo sapiens) (UniProt Q00613); assay: ATG_HSE_CIS: Attagene CIS-FACTORIAL HepG2 Assay for human Heat Shock Transcription Factor 1 (HSE) (AID 2282953); conditions: HepG2 HSE cis-reporter, Attagene RNA transcription; actives raise or lower the signal
Method in brief: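 Cells were transfected with cis-element-driven reporter constructs, dosed for 24 h, then total RNA was reverse-transcribed and reporter cDNA amplified, FAM-labelled and digested with HpaI. Fragments were resolved by capillary electrophoresis; gain or loss was fitted against DMSO.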

[10] = ATG_MRE_CIS: Attagene CIS-FACTORIAL HepG2 Assay for human Metal Responsive Element (MRE) (AID 2282954); conditions: HepG2 MRE cis-reporter transcription, Attagene multiplex; actives raise or lower the signal
Method in brief: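 Step one: transfect HepG2 with cis-regulated reporter units. Step two: dose 24 h. Step three: isolate RNA, RT-PCR, 6-FAM label, HpaI digest, capillary electrophoresis. Fit bidirectionally to DMSO.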

[11] = ATG_PBREM_CIS: Attagene CIS-FACTORIAL HepG2 Assay for human Phenobarbital-responsive Enhancer Module (PBREM) (AID 2282955); conditions: HepG2 PBREM cis-reporter, Attagene multiplexed transcription; actives raise or lower the signal
Method in brief: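 HepG2, transient MRTU transfection, 24 h dosing; RNA → oligo(dT) RT → PCR → 6-FAM extension → HpaI → CE. Bidirectional fit vs DMSO.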

[12] = target: Paired box protein Pax-6 (Homo sapiens) (UniProt P26367); assay: ATG_Pax6_CIS: Attagene CIS-FACTORIAL HepG2 Assay for human Paired Box 6 (PAX6) (AID 2282956); conditions: HepG2 CIS-FACTORIAL PAX6 reporter transcription, RNA readout; actives raise or lower the signal
Method in brief: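 Multiplexed cis-reporter HepG2 system; 24 h treatment; reporter mRNA read by RT-PCR/CE fluorescence; bidirectional fit vs DMSO.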

[13] = ATG_PXRE_CIS: Attagene CIS-FACTORIAL HepG2 Assay for human Pregnane X Receptor Element (PXRE) (AID 2282957); conditions: HepG2 Attagene CIS-FACTORIAL PXRE reporter, mRNA; actives raise or lower the signal
Method in brief: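 Multiplexed cis-reporter assay in transiently transfected human HepG2 cells; 24 h chemical exposure. Reporter transcripts quantified by RT-PCR with fluorescent labeling and capillary electrophoresis.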

[14] = ATG_PPRE_CIS: Attagene CIS-FACTORIAL HepG2 Assay for human Peroxisome Proliferator-activated Response Element (PPRE) (AID 2282958); conditions: HepG2 PPRE cis-element reporter, Attagene transcription factor profiling; actives raise or lower the signal
Method in brief: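 Transcript-level reporter induction in transfected HepG2 cells after 24 h chemical exposure, quantified by fluorescence from RT-PCR products separated by capillary electrophoresis.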

[15] = ATG_RORE_CIS: Attagene CIS-FACTORIAL HepG2 Assay for human RAR-related Orphan Receptor Element (RORE) (AID 2282959); conditions: HepG2 Attagene cis-factorial RORE reporter, mRNA; actives raise or lower the signal
Method in brief: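 Multiplexed reporter assay measuring mRNA induction from a cis promoter element in transiently transfected HepG2 cells after 24 h treatment. Detection via RT-PCR and capillary electrophoresis fluorescence; DMSO serves as baseline.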

[16] = ATG_Sox_CIS: Attagene CIS-FACTORIAL HepG2 Assay for human SRY-box transcription factor (SOX) (AID 2282960); conditions: HepG2 Attagene cis-factorial SOX reporter, mRNA; actives raise or lower the signal
Method in brief: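 Cells were transfected with reporter constructs under cis-regulatory promoters, then exposed to chemicals for 24 h. Reporter transcripts were quantified by fluorescence after RT-PCR and capillary electrophoresis; activity was fitted in both directions against DMSO.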

[17] = target: Transcription factor Sp1 (Homo sapiens) (UniProt P08047); assay: ATG_Sp1_CIS: Attagene CIS-FACTORIAL HepG2 Assay for human Specificity Protein 1 (Sp1) (AID 2282961); conditions: HepG2 Sp1 cis-reporter transcription, actives raise or lower the signal
Method in brief: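 Measures mRNA induction of an Sp1-linked reporter in HepG2 cells 24 h post-dosing. Multiplexed reporters read by RT-PCR and capillary electrophoresis; DMSO serves as negative control and baseline.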

[18] = ATG_SREBP_CIS: Attagene CIS-FACTORIAL HepG2 Assay for human Sterol Regulatory Element Binding (SREBP) (AID 2282962); conditions: HepG2 Attagene cis-factorial SREBP reporter, mRNA; actives raise or lower the signal
Method in brief: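 mRNA induction of transfected cis-promoter reporters in HepG2 cells, 24 h post-dose. Detection: RT-PCR with 6-FAM-labelled products, HpaI digest, capillary electrophoresis. DMSO served as negative control and baseline.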

[19] = target: Signal transducer and activator of transcription 3 (Homo sapiens) (UniProt P40763); assay: ATG_STAT3_CIS: Attagene CIS-FACTORIAL HepG2 Assay for human Signal Transducer and Activator of Transcription 3 (STAT3) (AID 2282963); conditions: HepG2, Attagene cis-factorial STAT3 reporter transcription; actives raise or lower the signal
Method in brief: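 Transcript-level reporter assay. HepG2 transient MRTU transfection, 24 h exposure, fluorescence detection after RT-PCR and CE; DMSO baseline.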

[20] = ATG_TA_CIS: Attagene CIS-FACTORIAL HepG2 Assay for human TA Basal Promoter (AID 2282964); conditions: HepG2 Attagene CIS-factorial TA basal promoter reporter; actives raise or lower the signal
Method in brief: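 Steps: transfect HepG2 with MRTUs; dose 24 h; isolate RNA, DNase-treat, reverse-transcribe; PCR and FAM-label reporter cDNA; digest with HpaI 2h at 37 C; run capillary electrophoresis. Activity fitted both directions against DMSO.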

Measured: AC50

Sequence of Signal transducer and activator of transcription 3 (Homo sapiens) (P40763 whole entry, looked up): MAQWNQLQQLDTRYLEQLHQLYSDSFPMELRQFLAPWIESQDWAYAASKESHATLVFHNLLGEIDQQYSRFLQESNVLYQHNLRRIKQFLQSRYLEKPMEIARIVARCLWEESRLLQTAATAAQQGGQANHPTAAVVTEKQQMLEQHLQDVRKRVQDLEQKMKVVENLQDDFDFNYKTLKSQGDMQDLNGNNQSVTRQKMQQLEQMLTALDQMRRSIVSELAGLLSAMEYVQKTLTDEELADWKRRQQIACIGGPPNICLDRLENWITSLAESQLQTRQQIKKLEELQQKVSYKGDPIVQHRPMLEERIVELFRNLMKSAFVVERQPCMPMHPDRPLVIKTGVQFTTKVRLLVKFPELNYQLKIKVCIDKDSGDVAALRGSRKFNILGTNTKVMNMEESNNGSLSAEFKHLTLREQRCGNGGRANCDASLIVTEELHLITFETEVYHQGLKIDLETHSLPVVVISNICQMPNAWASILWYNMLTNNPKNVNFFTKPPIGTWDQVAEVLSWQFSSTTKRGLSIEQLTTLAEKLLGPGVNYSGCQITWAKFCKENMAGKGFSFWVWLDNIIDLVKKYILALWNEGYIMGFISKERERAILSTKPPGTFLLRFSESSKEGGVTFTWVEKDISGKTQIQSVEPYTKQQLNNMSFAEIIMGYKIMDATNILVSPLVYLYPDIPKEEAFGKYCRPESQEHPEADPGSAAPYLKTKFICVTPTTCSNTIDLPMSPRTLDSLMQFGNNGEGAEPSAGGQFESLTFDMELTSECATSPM
Sequence of Hepatocyte nuclear factor 6 (Homo sapiens) (Q9UBC0 whole entry, looked up): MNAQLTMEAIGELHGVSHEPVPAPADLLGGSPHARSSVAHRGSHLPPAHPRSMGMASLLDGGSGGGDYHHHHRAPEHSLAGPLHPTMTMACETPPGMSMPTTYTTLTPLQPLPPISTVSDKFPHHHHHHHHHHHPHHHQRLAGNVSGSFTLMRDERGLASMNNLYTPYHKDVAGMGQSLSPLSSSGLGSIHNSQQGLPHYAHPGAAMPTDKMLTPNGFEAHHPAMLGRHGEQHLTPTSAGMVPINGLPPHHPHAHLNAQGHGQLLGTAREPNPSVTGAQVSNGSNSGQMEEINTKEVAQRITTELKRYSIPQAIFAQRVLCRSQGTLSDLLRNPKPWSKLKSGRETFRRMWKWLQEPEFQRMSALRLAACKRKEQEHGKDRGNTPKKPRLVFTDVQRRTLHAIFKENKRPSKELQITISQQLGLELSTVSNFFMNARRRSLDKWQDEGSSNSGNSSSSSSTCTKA
Sequence of Heat shock factor protein 1 (Homo sapiens) (Q00613 whole entry, looked up, the tested form may be a part): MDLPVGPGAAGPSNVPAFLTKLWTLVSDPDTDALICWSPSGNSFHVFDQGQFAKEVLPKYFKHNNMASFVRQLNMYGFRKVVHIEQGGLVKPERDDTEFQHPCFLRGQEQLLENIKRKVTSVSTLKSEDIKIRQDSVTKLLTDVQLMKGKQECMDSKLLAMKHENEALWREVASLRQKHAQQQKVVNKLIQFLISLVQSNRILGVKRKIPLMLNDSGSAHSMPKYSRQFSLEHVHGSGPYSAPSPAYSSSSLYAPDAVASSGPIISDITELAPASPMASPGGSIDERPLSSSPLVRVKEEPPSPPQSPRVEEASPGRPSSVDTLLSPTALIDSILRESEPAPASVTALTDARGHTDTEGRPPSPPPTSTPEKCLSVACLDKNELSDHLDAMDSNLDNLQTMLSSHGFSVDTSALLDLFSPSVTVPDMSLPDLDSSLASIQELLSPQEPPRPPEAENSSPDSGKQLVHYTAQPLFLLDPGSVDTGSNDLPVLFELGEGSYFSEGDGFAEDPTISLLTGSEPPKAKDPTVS
Sequence of Bile acid receptor (Homo sapiens) (Q96RI1 whole entry, looked up): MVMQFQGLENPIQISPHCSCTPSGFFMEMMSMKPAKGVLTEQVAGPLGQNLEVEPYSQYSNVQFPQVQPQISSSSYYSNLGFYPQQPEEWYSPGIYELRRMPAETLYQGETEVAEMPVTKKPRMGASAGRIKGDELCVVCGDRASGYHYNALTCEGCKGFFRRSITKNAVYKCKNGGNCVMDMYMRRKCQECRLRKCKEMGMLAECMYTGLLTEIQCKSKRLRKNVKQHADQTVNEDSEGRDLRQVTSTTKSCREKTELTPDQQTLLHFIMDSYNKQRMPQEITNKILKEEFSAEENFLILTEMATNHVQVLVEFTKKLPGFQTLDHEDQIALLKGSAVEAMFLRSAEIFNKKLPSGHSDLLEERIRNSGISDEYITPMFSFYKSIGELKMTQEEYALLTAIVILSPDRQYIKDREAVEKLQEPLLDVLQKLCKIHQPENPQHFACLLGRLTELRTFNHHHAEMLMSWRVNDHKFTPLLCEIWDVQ
Sequence of Transcription factor Sp1 (Homo sapiens) (P08047 whole entry, looked up): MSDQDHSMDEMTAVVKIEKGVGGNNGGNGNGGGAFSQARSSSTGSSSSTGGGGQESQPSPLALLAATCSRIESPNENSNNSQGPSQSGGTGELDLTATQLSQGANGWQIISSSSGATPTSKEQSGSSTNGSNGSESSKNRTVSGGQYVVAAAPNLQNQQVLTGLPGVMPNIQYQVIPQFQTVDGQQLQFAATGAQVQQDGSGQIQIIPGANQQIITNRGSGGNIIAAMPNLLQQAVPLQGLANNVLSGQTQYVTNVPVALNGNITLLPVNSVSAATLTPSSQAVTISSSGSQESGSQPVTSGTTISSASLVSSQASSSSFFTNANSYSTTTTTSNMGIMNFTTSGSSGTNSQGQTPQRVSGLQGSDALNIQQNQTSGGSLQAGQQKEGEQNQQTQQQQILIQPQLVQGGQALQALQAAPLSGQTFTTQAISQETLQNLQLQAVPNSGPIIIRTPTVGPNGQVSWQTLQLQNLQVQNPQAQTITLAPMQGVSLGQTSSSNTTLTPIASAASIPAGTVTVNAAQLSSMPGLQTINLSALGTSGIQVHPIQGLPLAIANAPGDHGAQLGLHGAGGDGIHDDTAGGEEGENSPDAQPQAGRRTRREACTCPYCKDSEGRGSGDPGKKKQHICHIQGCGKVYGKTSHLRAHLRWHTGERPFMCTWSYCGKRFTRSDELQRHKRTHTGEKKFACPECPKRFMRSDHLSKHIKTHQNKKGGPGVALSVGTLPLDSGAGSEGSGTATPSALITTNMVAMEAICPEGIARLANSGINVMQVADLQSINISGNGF
Sequence of Hypoxia-inducible factor 1-alpha (Homo sapiens) (Q16665 whole entry, looked up): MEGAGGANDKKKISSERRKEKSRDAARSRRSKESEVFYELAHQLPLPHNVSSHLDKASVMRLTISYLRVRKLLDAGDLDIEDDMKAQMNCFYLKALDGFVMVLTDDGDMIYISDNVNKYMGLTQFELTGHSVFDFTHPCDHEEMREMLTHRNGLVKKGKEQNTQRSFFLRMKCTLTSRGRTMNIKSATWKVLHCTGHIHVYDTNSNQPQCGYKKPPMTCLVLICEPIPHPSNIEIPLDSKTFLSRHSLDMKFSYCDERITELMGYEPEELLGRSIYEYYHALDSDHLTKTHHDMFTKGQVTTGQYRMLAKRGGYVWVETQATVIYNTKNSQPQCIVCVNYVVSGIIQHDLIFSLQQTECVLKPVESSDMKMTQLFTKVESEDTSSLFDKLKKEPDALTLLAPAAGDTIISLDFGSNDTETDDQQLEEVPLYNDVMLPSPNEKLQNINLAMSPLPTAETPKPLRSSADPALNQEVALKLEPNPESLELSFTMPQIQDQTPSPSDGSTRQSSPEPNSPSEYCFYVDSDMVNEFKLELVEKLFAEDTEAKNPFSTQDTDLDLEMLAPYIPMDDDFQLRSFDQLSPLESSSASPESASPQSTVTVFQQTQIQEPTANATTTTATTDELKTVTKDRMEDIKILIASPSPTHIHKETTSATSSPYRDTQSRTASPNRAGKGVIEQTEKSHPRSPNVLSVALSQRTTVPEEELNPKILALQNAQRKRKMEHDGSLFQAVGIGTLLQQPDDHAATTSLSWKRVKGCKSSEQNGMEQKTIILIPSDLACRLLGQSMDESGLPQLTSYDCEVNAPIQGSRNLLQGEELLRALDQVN
Sequence of Paired box protein Pax-6 (Homo sapiens) (P26367 whole entry, looked up): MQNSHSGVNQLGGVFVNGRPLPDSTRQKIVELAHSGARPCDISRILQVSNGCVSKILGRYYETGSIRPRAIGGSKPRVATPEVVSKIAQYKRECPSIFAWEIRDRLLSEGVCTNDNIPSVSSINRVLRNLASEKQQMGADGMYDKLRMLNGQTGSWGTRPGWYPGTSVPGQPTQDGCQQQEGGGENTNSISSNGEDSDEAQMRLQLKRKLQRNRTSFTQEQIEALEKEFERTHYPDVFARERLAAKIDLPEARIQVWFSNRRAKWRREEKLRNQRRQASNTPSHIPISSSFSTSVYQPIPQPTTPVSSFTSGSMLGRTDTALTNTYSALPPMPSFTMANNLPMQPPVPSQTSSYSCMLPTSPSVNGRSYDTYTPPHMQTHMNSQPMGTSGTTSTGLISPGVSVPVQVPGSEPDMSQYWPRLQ

CC(C)CBr
inactive: all assays above

Clc1ccc(Oc2ccccc2)cc1
inactive: all assays above

OCC(F)(F)OC(F)(F)C(F)(F)OC(F)(F)C(F)(F)OC(F)(F)F
inactive: [1] | [2] | [3] | [4] | [5] | [6] | [7] | [9] | [10] | [12] | [13] | [14] | [15] | [16] | [17] | [18] | [19] | [20]
active: [4] 90 µM | [9] 75.6 µM | [10] 75.7 µM

NC(=O)C(F)(F)C(F)(F)F
inactive: all assays above

CC(C)(C)c1ccccc1OP(=O)(Oc1ccccc1)Oc1ccccc1
active: [2] 26.5 µM | [4] 50.2 µM | [13] 0.576 µM | [18] 11.8 µM
inactive: all other assays above

CCOP(=S)(OCC)SCSc1ccc(Cl)cc1
active: [11] 5.81 µM | [13] 3 µM
inactive: all other assays above

O=c1[nH]c2ccccc2c(=O)o1
inactive: all assays above

CC(Cl)CN(C)C (centres undefined)
inactive: all assays above

O=[N+]([O-])c1ccc(Cl)c(Cl)c1
active: [13] 49.2 µM
inactive: all other assays above

CCOP(=S)(NC(C)C)Oc1ccccc1C(=O)OC(C)C (centres undefined)
active: [2] 26.5 µM | [4] 41.7 µM | [10] 59.9 µM | [13] 0.699 µM | [15] 46.6 µM
inactive: all other assays above

Oc1ccc(I)cc1
inactive: all assays above

COC(N)=O
active: [7] 100 µM
inactive: all other assays above

O=S(=O)(F)C(F)(F)C(F)(F)C(F)(F)C(F)(F)C(F)(F)C(F)(F)C(F)(F)C(F)(F)F
not listed: [8]
inactive: all other assays above

O=S1(=O)OCC2C(CO1)C1(Cl)C(Cl)=C(Cl)C2(Cl)C1(Cl)Cl (centres undefined)
active: [1] 186 µM | [4] 100 µM | [9] 142 µM | [10] 163 µM | [12] 100 µM | [13] 1.58 µM | [17] 172 µM | [18] 100 µM
not listed: [8]
inactive: all other assays above
